DT40 TDP1 CPT – DT40-hTDP1 cell growth loss with CPT | chicken DT40 Tdp1-/-;hTDP1 cells + 20 nM CPT, ATP luminescence, 48 h | Potency, µM (doses to about 46.2 µM), inactives show at the highest dose activity change, negative = growth inhibition, actives largely listed as inhibitors | 12% of 420,000 active | AID 686979; also: potency is read from the fitted curve at half-maximal effect; nearly all actives have a fitted effect of over 55% in size
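Chicken DT40 Tdp1-/- cells complemented with human TDP1, 400 cells/well, exposed to compounds plus 20 nM camptothecin for at least 48 h at 37 C; viability read as ATP content by CellTiter-Glo luminescence.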
HT1080-NT tox – kills 2HG-producing HT-1080-NT fibrosarcoma cells. HT-1080-NT fibrosarcoma viability, CellTiter-Glo ATP luminescence, 48 h. Potency, µM (titrated, usually from 46.1 µM), for inactives: at the top dose activity, negative = less viability, actives largely listed as cytotoxic. 1.6% of 360,000 active;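 also: NT is the 2HG producing partner of a matched IDH1 knockdown line; potency is read from the fitted curve at half-maximal effect; 0% = DMSO-treated cells and -100% = media-only wells without cells; nearly all actives have a fitted effect of over 55% in size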
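750 cells/well, RPMI + 5% FBS; 2 h settle, compound pin-transfer, 48 h at 37 degrees C. CellTiter-Glo 10 min RT, luminescence. Normalized to DMSO and media-only wells.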
IL-1B inflam inh – inflammasome signaling inhibition, IL-1 beta readout; 4.7% of 360,000 active; activity change, % at 57.5 µM; THP-1 LPS/ATP IL-1B secretion, AlphaLISA, 16 h; active compounds read low; in the data active = activity change below about -50%; inconclusive = mostly about -30% to -49%
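THP-1 cells pretreated 1 hr with compounds (up to 57.5 uM final), then stimulated with LPS (250 ng/mL final) plus ATP (1.25 mM final); secreted IL-1B measured by AlphaLISA after 16 hr, decreased signal indicating inhibition.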
HT1080 IDH1KD tx – kills HT-1080 cells with IDH1 knockdown; 2% of 360,000 active; HT-1080 IDH1 knockdown viability, ATP luminescence, 48 h; AID 686971; Potency, µM (titrated, usually from 46.1 µM), inactives show at the top dose activity, negative = toxicity, most hits filed as cytotoxic;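 also: potency is read from the fitted curve at half-maximal effect; 0% = DMSO wells and -100% = cell-free medium wells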
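% activity derives from luminescence (CellTiter-Glo), normalised to DMSO and no-cell wells. HT-1080-IDH1KD cells, 750/well, had 48 h compound exposure at 37 °C.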
DT40 TDP1 no CPT – qHTS for Inhibitors of human tyrosyl-DNA phosphodiesterase 1 (TDP1): qHTS in cells in absence of CPT. DT40 Tdp1-/- hTDP1 cells, no CPT, ATP luminescence, 48 h. 15% of 420,000 active. Potency, µM (series often up to 46.2 µM), inactives show at the highest dose activity change, negative = growth inhibition, usual class: inhibitors; also: potency is read from the fitted curve at half-maximal effect; nearly all actives have a fitted effect of over 55% in size
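Chicken DT40 Tdp1-/- cells complemented with human TDP1, screened without camptothecin (DMSO vehicle only), 400 cells/well. Compounds pin-transferred, cells incubated at 37 °C for at least 48 hr. Growth read as ATP-dependent luminescence (CellTiter-Glo, 30 min at RT).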
* hit, by the source's call; ? = inconclusive; / = no result given. Rows were chosen to be rich in hits. Some 19% of all compounds tested hit in one or more screens of this group. Unless noted, calls follow the shape of the dose curve; as a rule, active = well fitted curve in the direction sought with a large enough effect; inconclusive = small, poorly fitted or top-dose-only effect, or another doubt; inactive = no such curve, though single readings can be large; an effect the other way counts as inactive or inconclusive. Unless noted, % is scaled to controls: 0 for no effect and ±100 for the full control effect.

SMILES	DT40 TDP1 CPT	HT1080-NT tox	IL-1B inflam inh	HT1080 IDH1KD tx	DT40 TDP1 no CPT
Cc1ccc(Nc2c(-c3ccccn3)nc3ccc(Br)cn23)cc1	9.2µM*	/	/	/	21µM*
COc1ccc(CNC(=O)C(C#N)c2nc3ccccc3nc2N2CCN(C)CC2)cc1 (stereo unspecified)	?	-5%	-52*	-4%	-29%
N=c1nc2n(cc1F)C1OC(CO)C(O)C1O2 (stereo unspecified)	0.13µM*	-1%	33	?	0.13µM*
CC(C)(C)NC(=O)N1CCCN(c2ccc(C(F)(F)F)cn2)CC1	-19%	-14%	-9	-13%	?
CC(=O)N1CCCc2cc(S(=O)(=O)N3CCC(C(=O)Nc4ccc(C)cc4Cl)CC3)ccc21	15µM*	/	/	/	16µM*
C/C(=N\Nc1cccc([N+](=O)[O-])c1)c1ccccc1O	?	?	-22	?	?
C=C(C)C(=O)N1CC2(CC(c3cccc(NC(=O)CC)c3)=NO2)C[C@H]1C(N)=O (stereo partly specified)	-12%	19%	0	13%	-5%
COc1cc(NC(=O)C2=C(C)OCCS2)c(Cl)cc1C(=O)NCCN(C)C	-4%	-5%	-83*	-15%	-22%
CC(=O)N(Cc1cc2c(C)cc(C)cc2[nH]c1=O)C1CCCCC1	-21%	-1%	1	-6%	-27%
O=C(COC(=O)c1ccccc1Oc1ccccc1)Nc1ccc(Br)cc1	1%	13%	/	13%	-22%
Cc1ccc(S(=O)(=O)N(CC(=O)Nc2ccccc2-c2ccccc2)c2ccc(C)cc2C)cc1	?	-2%	-3	-4%	?
CCC(C)(C)NC(=O)CSc1nc(Cc2ccccc2)nc2ccccc12	?	4%	-64*	-1%	?
Cc1cc(C)cc(OCC(=O)NCC(c2ccc(Cl)cc2)N2CCCCC2)c1 (stereo unspecified)	21µM*	/	/	/	16µM*
COC(=O)[C@@H](NCc1cccc(CN[C@H](C(=O)OC)c2ccccc2)c1)c1ccccc1	-1%	9%	10	0%	-3%
CC(C)(C)C1CCC(C(=O)Nc2ccccc2)CC1 (stereo unspecified)	?	18%	-15	6%	?
CCOc1cc(OCC)cc(C(=O)N2CCC[C@H]2C(=O)N2CCC[C@H]2C(=O)NCc2ccc(F)cc2F)c1	-10%	2%	25	-3%	-28%
CCc1nc2c(OCc3ccc(OC)cc3)cccn2c1N(C)C(=O)c1ccncc1	-5%	3%	24	7%	-22%
CCCCC1=CC2=C(c3ccco3)C(=O)C(C)(OC(=O)c3ccc(OC)cc3)C(=O)C2=CN1CCc1ccccn1 (stereo unspecified)	5.8µM*	24%	-7	4%	9.2µM*
COc1ccc(CCNc2nc(SCc3ccccc3Cl)nc3ccccc23)cc1OC	8.2µM*	/	/	/	4.6µM*
O=C(CSc1nncc2ccccc12)N1CCCCC1	-5%	18%	-22	-2%	4%
CC1CCN(c2ccc(S(=O)(=O)N3CCC(C)CC3)cc2N)CC1	21µM*	-3%	17	-10%	16µM*
O=C(NC(C(=O)O)c1ccccc1)c1ccccc1 (stereo unspecified)	-7%	8%	9	11%	-6%
c1ccc(Nc2nc(Nc3ccccc3)nc(N3CCNCC3)n2)cc1	?	23µM*	-71*	?	?
CCc1nc2ccc(C(=O)NCc3ccccc3OC)cn2c1N(C)Cc1ccc(OC)cc1	16µM*	?	-52*	?	21µM*
O=C(NN1CCOCC1)c1cc(-c2cccc(Cl)c2)nc2ccccc12	?	4%	-19	-11%	?
SMILES	DT40 TDP1 CPT	HT1080-NT tox	IL-1B inflam inh	HT1080 IDH1KD tx	DT40 TDP1 no CPT
CC(=O)c1ccc(NC(=O)CSC2=Nc3ccccc3N=C(c3ccc(F)cc3)C2)cc1	16µM*	/	/	/	9.2µM*
CCOC(=O)c1c(C)n(C)c2ccc(OC)c([N+](=O)[O-])c12	1%	3%	8	2%	4%
CCN(CC)c1ccc(C(=C2C=CC(=[N+](CC)CC)C=C2)c2ccc(N(CC)CC)cc2)cc1	0.92µM*	7.3µM*	?	5.2µM*	0.73µM*
CCOC(=O)N1C(=O)C2(CCCCC2)N(c2ccccc2Cl)C1=S	-12%	?	-2	?	?
COCCOC(=O)C1=C(C)NC(=O)NC1/C=C/c1ccccc1 (stereo unspecified)	7%	6%	10	9%	14%
CCc1ccc(S(=O)(=O)N(C(=O)Oc2ccccc2)c2ccc3oc(C)c(C(=O)OC)c3c2)cc1	3.7µM*	/	/	/	2.9µM*
Cc1cc(C(=O)N/N=C/c2cc(Br)ccc2OC(=O)c2ccccc2Cl)n[nH]1	5.8µM*	?	78	21µM*	4.6µM*
CCCn1cnc2c(=S)nc(N)[nH]c21	0%	3%	-18	13%	3%
CC1=CC(C)(C)Nc2ccc(OC(=O)C(C)N3C(=O)c4ccccc4C3=O)cc21 (stereo unspecified)	2.1µM*	21µM*	0	18µM*	2.6µM*
O=C(N[C@H](CO)Cc1ccccc1)[C@H]1O[C@@H](n2ccc(=O)[nH]c2=O)[C@H](O)[C@@H]1O	-5%	23%	-21	3%	1%
CCC(=O)N1c2ccccc2CC1C(=O)NCCc1ccccc1 (stereo unspecified)	-13%	/	/	/	8%
CN(C)Cc1ccccc1-c1nccc(NC2CC2)n1	3%	/	/	/	15%
O=C(O)[C@H]1[C@H]2C[C@H]3c4[nH]c5ccccc5c4CCN3C[C@@H]2CC[C@@H]1O	11µM*	/	/	/	13µM*
O=C(Nc1ncccn1)c1cc(-c2cccc(Br)c2)nc2ccccc12	?	-8%	?	-13%	?
CC(=O)Nc1cc(-c2nc3ccccc3o2)ccc1Cl	11%	7%	15	9%	-10%
C=CCC[C@@H](Cc1ccc(F)cc1)C(=O)OC[C@@H](Cc1c[nH]c2ccccc12)NC(=O)[C@H](CC=C)CC(=O)N(CCO)Cc1ccccc1	21µM*	16µM*	?	?	?
COC(=O)c1[nH]c2c(c1C)C(=O)CC(c1cccs1)C2 (stereo unspecified)	0.73µM*	1µM*	20	1µM*	0.82µM*
CCOC(=O)[C@]12CCC=C1N(Cc1ccccc1)C(=O)[C@H](CC(=O)N1CCOCC1)C2	-9%	19%	-4	10%	-7%
COc1cccc(N2CCN(C(=O)CN3C(=O)NC(C)(c4ccc5ccccc5c4)C3=O)CC2)c1 (stereo unspecified)	13µM*	-12%	-14	-6%	16µM*
O=C1ON=C(c2ccccc2)/C1=C/c1ccc(-c2ccccc2[N+](=O)[O-])o1	12µM*	-23%	-110*	?	15µM*
Nc1n[nH]c(N)c1N=Nc1cccc(F)c1	?	9%	-78*	19%	-12%

Bioassay records: PubChem, National Center for Advancing Translational Sciences (NCATS)
